For experiment [1], the target named is Retinoic acid receptor RXR-alpha (Homo sapiens) (UniProt P19793). Kind of experiment: OT_NURR1_NURR1RXRa_0480: Odyssey Thera (OT) 8-hour HEK293T Protein Complementation Assay for Nurr1/retinoid X receptor (RXR) (AID 2283385; active means hit-call score of the fitted dose curve at least 0.9, where 1 is the maximum). The gist of the method: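 HEK293T cells expressing Nurr1 and RXRα fused to reporter fragments were dosed with compound for 8 hours. Complex formation was read as fluorescence intensity and analysed as gain of signal against DMSO as baseline.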
Chain of Retinoic acid receptor RXR-alpha (Homo sapiens) (P19793 whole entry, looked up, the tested form may be a part): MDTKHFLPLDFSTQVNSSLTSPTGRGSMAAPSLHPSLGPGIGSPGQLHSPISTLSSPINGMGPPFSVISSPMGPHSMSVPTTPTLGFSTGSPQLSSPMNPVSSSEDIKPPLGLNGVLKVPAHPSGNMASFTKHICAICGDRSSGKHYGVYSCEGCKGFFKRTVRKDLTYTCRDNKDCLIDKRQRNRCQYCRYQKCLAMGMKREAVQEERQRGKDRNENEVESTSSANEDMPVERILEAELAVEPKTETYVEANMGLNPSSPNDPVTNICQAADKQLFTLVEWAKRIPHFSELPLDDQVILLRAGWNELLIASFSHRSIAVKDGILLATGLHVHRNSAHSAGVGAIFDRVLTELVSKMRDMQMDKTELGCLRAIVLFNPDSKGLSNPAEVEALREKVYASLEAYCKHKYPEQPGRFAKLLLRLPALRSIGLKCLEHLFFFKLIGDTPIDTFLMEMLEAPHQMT

Experiment [2] has the same target. Kind of experiment: OT_NURR1_NURR1RXRa_1440: Odyssey Thera (OT) 24-hour HEK293T Protein Complementation Assay for Nurr1/retinoid X receptor (RXR) (AID 2283386; active means hit-call score of the fitted dose curve at least 0.9, where 1 is the maximum). The gist of the method:
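HEK293T cells were dosed with compound and read 24 h later by fluorescence intensity in a protein-fragment complementation format, where Nurr1–RXRα interaction reconstitutes a split reporter. Activity was fitted as gain of signal relative to DMSO baseline.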

Read-out in experiment [3]: Fatty acid synthase (Homo sapiens) (UniProt P49327)
Kind of experiment: LTEA_HepaRG_FASN: Life Technologies and Expression Analysis (LTEA) Assay for Fatty Acid Synthase (FASN) using HepaRG (AID 2283448). Conditions: mRNA level, 48 h; actives raise or lower the signal. The essentials: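 Differentiated human HepaRG cells were exposed for 48 h in serum-free induction medium to eight half-log concentrations up to 100 uM in 0.5% DMSO, in duplicate. FASN mRNA was quantified by TaqMan qRT-PCR, normalized to ACTB/GAPDH/POLR2A, and fitted bidirectionally against DMSO.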

Read-out in experiment [4]: Cyclin D2 (CCND2), CCND2 (gene 894)
Briefly: LTEA_HepaRG_CCND2: Life Technologies and Expression Analysis (LTEA) Assay for Cyclin D2 (CCND2) using HepaRG (AID 2283449). Conditions: mRNA level, 48 h; actives raise or lower the signal. The gist of the method: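 Read-out is CCND2 mRNA level measured by qRT-PCR in human HepaRG liver cells and normalised to three housekeeping genes. Chemicals were applied for 48 h at up to 100 uM, with gain or loss fitted relative to 0.5% DMSO.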

Read-out in experiment [5]: Cyclin Dependent Kinase Inhibitor 1A (CDKN1A), CDKN1A (gene 1026)
Briefly: LTEA_HepaRG_CDKN1A: Life Technologies and Expression Analysis (LTEA) Assay for Cyclin Dependent Kinase Inhibitor 1A (CDKN1A) using HepaRG (AID 2283450). The settings on record: mRNA level, 48 h; actives raise or lower the signal. The essentials: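 Differentiated HepaRG cells in serum-free induction medium, exposed 48 h in duplicate to eight half-log concentrations up to 100 uM in 0.5% DMSO. mRNA measured by TaqMan qRT-PCR, normalized to ACTB, GAPDH, POLR2A; bidirectional fit versus DMSO.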

Read-out in experiment [6]: Cyclin D1 (CCND1), CCND1 (gene 595)
Kind of experiment: LTEA_HepaRG_CCND1: Life Technologies and Expression Analysis (LTEA) Assay for Cyclin D1 (CCND1) using HepaRG (AID 2283451).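 On AC50: TaqMan qRT-PCR transcript level normalised to ACTB GAPDH and POLR2A housekeeping genes.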 Conditions: mRNA level, 48 h; actives raise or lower the signal. The essentials:
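Differentiated HepaRG cells exposed 48 h in serum-free induction medium to eight half-log concentrations from 100 uM top, 0.5% DMSO, duplicates. CCND1 mRNA measured by Fluidigm TaqMan qRT-PCR, normalised to ACTB, GAPDH, POLR2A; bidirectional fit.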

Read-out in experiment [7]: catalase (CAT), CAT (gene 847)
Kind of experiment: LTEA_HepaRG_CAT: Life Technologies and Expression Analysis (LTEA) Assay for catalase (CAT) using HepaRG (AID 2283452). Conditions: mRNA level, 48 h; actives raise or lower the signal. The essentials: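 Expression of CAT was quantified by TaqMan qRT-PCR with ACTB/GAPDH/POLR2A normalization after 48 h chemical exposure of HepaRG. Eight-point half-log series, top 100 uM, in 0.5% DMSO; gain or loss fitted against vehicle.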

In experiment [8] the target is Peroxisome proliferator-activated receptor gamma (Homo sapiens) (UniProt P37231). Briefly: OT_PPARg_PPARgSRC1_0480: Odyssey Thera (OT) 8-hour Protein-Complementation Assay for Peroxisome Proliferator-activated Receptor Gamma / SRC-1 Co-activator (AID 2283387; active means hit-call score of the fitted dose curve at least 0.9, where 1 is the maximum). The essentials:
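HEK293T transiently transfected with PPARg and SRC-1 fused to Venus YFP fragments, compounds 8 h at 37C. Fixed, Draq5-stained cells imaged; nuclear/cytoplasmic 488 nm fluorescence ratio over at least 350 cells per image; gain fitted versus DMSO.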

The target is the same in experiment [9]. Kind of experiment: OT_PPARg_PPARgSRC1_1440: Odyssey Thera (OT) 24-hour Protein-Complementation Assay for Peroxisome Proliferator-activated Receptor Gamma/ SRC-1 Co-activator (AID 2283388; active means hit-call score of the fitted dose curve at least 0.9, where 1 is the maximum). The essentials: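 HEK293T transiently transfected with PPARg/SRC-1 split-Venus YFP fusions 48 h before dosing, then treated 24 h at 37C. Fixed cells imaged; nuclear/cytoplasmic 488 nm fluorescence ratio, gain of signal versus DMSO.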

Read-out in experiment [10]: Tumor necrosis factor receptor superfamily member 6 (Homo sapiens) (UniProt P25445)
Briefly: LTEA_HepaRG_FAS: Life Technologies and Expression Analysis (LTEA) Assay for Fas cell surface death receptor (FAS) using HepaRG (AID 2283447). The settings on record: mRNA level, 48 h; actives raise or lower the signal. The essentials: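 FAS transcript level was measured by TaqMan qRT-PCR against three housekeeping genes after 48 h chemical exposure. Cells were HepaRG, 0.5% DMSO vehicle, with a top concentration of 100 uM and half-log dilutions over eight points, in duplicate.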

The nature of experiment [11]: CEETOX_H295R_11DCORT: CeeTox H295R High-throughput Steroidogenesis Assay for 11-Deoxycortisol (11DCORT) (AID 2283432).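 On AC50: 11-deoxycortisol secreted into the medium measured by LC-MS/MS.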 The settings on record: actives raise or lower the signal. The essentials: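 H295R cells prestimulated 48 h with 10 uM forskolin, then exposed 48 h to chemical in 0.1% DMSO. 11-Deoxycortisol in medium quantified by HPLC-MS/MS after MTBE extraction; bidirectional fit versus DMSO. MTT viability read in same wells.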

Experiment [12] can be described thus: CEETOX_H295R_OHPREG: CeeTox H295R High-throughput Steroidogenesis Assay for OH-Pregnenolone (OHPREG) (AID 2283434). The settings on record: actives raise or lower the signal. The essentials: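 Hormone levels in spent medium were measured by tandem mass spectrometry following liquid-liquid extraction. Cells (H295R) had been forskolin-stimulated (10 uM, 48 h) before a 48 h chemical exposure at 0.1% DMSO, with activity fitted in both directions against DMSO.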

A short description of experiment [13]: CEETOX_H295R_OHPROG: CeeTox H295R High-throughput Steroidogenesis Assay for OH-Progesterone (OHPROG) (AID 2283435). Conditions: actives raise or lower the signal. The essentials: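 H295R human adrenal cells were prestimulated 48 h with 10 uM forskolin, then exposed 48 h to test chemical (0.1% DMSO final). 17alpha-hydroxyprogesterone in medium was measured by HPLC-MS/MS after MTBE extraction; bidirectional fitting vs DMSO.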

A short description of experiment [14]: CEETOX_H295R_CORTIC: CeeTox H295R High-throughput Steroidogenesis Assay for Corticosterone (CORTIC) (AID 2283437).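 Further: corticosterone secreted into medium quantified by mass spectrometry.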 The settings on record: actives raise or lower the signal. The essentials:
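Corticosterone secreted into medium is measured by reverse-phase HPLC with tandem MS following liquid-liquid extraction. Cells are forskolin-stimulated (10 uM, 48 h) before 48 h test exposure; activity fitted in both directions against DMSO.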

The nature of experiment [15]: CEETOX_H295R_CORTISOL: CeeTox H295R High-throughput Steroidogenesis Assay for Cortisol (AID 2283438).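 Further: cortisol secreted into medium quantified by LC-MS/MS.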 The settings on record: actives raise or lower the signal. The gist of the method: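 H295R human adrenal cells were prestimulated 48 h with 10 uM forskolin, then exposed 48 h to test chemical (0.1% DMSO final). Medium cortisol was quantified by HPLC-MS/MS after MTBE extraction; bidirectional fitting relative to DMSO baseline.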

A short description of experiment [16]: CEETOX_H295R_DOC: CeeTox H295R High-throughput Steroidogenesis Assay for DOC (AID 2283439). Conditions: actives raise or lower the signal. The gist of the method:
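H295R adrenal cells prestimulated 48 h with 10 uM forskolin, then exposed 48 h to test chemical (0.1% DMSO final). Medium 11-deoxycorticosterone extracted with MTBE, quantified by HPLC-MS/MS; bidirectional fit versus DMSO baseline; MTT viability in same wells.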

Experiment [17] can be described thus: CEETOX_H295R_ESTRADIOL: CeeTox H295R High-throughput Steroidogenesis Assay for Estradiol (AID 2283440).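 Further: estradiol secreted into medium quantified by LC-MS/MS after dansyl derivatisation.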 The settings on record: actives raise or lower the signal. The gist of the method:
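H295R cells pre-stimulated 48 h with 10 uM forskolin, then exposed 48 h to chemical in 0.1% DMSO. Medium estradiol quantified by MTBE extraction, dansyl derivatisation and HPLC-MS/MS; bidirectional fit versus DMSO; MTT viability required >/=70%.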

A short description of experiment [18]: CEETOX_H295R_ESTRONE: CeeTox H295R High-throughput Steroidogenesis Assay for Estrone (AID 2283441).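 Further: estrone secreted into medium measured by LC-MS/MS after dansyl derivatization.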 Conditions: actives raise or lower the signal. The gist of the method: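 H295R cells; 48 h forskolin (10 uM) prestimulation; 48 h compound exposure, 0.1% DMSO final. Medium estrone: MTBE extraction, dansyl derivatization, HPLC-MS/MS. Bidirectional fit vs DMSO.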

A short description of experiment [19]: CEETOX_H295R_PROG: CeeTox H295R High-throughput Steroidogenesis Assay for Progesterone (PROG) (AID 2283442).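 On AC50: human H295R adrenal cells primed with 10 µM forskolin before dosing.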 Conditions: actives raise or lower the signal. The essentials:
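H295R adrenal cells prestimulated 48 h with 10 uM forskolin, then exposed 48 h to test chemical in 0.1% DMSO. Progesterone in medium quantified by HPLC-MS/MS after MTBE extraction; viability checked by MTT in same wells.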

Consider 13 compounds from PubChem BioAssay (EPA / NIEHS).

Records with an inconclusive call do not appear. The source made the active and inactive calls. How the source made its calls, unless noted: active means hit-call score of the fitted dose curve at least 0.9, where 1 is the maximum; inactive means score below 0.9.

Broadly, the AC50 is the concentration giving half of the maximal activity seen.

Chain of Peroxisome proliferator-activated receptor gamma (Homo sapiens) (P37231 whole entry, looked up, the tested form may be a part): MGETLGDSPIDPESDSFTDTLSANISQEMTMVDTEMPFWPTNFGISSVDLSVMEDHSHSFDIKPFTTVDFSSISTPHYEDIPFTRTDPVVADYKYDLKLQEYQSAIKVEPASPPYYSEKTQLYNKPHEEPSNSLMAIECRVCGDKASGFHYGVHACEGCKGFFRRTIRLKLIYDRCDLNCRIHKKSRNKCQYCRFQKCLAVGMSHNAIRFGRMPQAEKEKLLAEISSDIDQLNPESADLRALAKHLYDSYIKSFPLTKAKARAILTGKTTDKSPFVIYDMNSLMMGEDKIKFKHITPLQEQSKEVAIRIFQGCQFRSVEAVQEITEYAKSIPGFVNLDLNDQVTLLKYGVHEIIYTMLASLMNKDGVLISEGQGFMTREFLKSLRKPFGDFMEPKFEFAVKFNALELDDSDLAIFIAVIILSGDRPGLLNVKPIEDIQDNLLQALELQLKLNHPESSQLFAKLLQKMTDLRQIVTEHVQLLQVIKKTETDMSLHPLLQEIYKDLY
Chain of Fatty acid synthase (Homo sapiens) (P49327 whole entry, looked up): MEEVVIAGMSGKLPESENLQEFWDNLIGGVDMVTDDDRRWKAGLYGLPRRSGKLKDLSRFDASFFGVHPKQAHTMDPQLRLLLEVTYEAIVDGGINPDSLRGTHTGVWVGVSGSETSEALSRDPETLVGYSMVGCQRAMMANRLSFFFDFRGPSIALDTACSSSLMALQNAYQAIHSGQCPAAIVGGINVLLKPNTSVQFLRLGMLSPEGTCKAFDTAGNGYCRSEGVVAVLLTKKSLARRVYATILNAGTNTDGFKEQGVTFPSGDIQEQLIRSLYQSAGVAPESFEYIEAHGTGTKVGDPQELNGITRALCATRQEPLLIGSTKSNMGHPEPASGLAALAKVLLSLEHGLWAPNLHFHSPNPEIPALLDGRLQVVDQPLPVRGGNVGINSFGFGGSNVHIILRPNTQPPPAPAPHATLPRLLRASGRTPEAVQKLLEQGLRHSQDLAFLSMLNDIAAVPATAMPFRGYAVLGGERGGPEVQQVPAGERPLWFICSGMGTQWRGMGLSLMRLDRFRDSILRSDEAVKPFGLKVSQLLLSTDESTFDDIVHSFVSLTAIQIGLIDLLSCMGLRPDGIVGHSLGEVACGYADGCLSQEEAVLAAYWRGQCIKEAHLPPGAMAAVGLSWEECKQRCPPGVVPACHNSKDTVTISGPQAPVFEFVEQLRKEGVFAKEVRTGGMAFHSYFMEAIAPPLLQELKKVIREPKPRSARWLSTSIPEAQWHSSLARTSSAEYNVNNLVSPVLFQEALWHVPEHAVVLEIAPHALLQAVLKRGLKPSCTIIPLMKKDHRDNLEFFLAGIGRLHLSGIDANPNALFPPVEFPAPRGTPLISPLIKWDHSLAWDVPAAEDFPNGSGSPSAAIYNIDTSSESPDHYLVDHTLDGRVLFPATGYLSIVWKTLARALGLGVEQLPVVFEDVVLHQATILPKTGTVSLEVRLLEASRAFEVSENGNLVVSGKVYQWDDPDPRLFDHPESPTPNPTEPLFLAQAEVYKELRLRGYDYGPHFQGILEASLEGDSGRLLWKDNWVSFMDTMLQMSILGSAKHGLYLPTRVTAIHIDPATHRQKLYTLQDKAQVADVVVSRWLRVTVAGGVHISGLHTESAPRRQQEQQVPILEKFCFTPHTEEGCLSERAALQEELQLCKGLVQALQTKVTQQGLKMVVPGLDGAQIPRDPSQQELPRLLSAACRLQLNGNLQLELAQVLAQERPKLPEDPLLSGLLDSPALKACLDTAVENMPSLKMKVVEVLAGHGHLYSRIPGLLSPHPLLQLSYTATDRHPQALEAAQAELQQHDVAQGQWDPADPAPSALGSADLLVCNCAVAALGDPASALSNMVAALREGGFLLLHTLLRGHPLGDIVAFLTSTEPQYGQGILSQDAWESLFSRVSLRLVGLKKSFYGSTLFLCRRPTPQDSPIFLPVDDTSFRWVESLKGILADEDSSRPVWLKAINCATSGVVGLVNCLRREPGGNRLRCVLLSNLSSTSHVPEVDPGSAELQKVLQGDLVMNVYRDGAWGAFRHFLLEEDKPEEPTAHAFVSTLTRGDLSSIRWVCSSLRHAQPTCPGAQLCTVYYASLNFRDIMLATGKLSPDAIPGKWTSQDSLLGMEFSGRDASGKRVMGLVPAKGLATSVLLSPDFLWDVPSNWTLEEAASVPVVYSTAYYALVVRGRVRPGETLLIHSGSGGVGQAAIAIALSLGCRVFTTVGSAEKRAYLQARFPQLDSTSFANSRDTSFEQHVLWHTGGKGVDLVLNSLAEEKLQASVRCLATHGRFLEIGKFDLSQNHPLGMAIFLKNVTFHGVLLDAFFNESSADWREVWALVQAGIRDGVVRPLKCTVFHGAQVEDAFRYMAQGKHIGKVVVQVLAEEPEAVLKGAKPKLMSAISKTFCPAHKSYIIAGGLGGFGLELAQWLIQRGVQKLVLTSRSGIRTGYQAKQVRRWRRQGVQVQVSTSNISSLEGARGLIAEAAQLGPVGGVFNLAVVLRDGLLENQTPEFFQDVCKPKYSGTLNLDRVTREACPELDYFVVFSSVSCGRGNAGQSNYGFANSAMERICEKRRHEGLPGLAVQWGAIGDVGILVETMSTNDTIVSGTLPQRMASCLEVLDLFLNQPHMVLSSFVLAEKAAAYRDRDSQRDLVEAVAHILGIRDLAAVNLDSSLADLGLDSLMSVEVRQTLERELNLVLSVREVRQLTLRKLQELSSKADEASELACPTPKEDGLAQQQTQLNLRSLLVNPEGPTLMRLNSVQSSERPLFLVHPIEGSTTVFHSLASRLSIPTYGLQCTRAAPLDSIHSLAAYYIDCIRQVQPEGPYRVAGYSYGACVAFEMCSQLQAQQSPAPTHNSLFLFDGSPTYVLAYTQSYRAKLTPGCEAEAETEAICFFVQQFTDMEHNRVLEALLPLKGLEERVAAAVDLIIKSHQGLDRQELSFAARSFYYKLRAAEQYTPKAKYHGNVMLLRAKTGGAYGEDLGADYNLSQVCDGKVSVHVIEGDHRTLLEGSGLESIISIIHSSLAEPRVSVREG

With `CC(C)(C)OOC(C)(C)CCC(C)(C)OOC(C)(C)C`, the compound was classed as inactive in [1], in experiment [2], in experiment [3], in experiment [4], in experiment [5] and in experiment [6]. Also, the result in experiment [7] was inactive.
As to `O=C1CCCO1`, the call in experiment [1], in [8], in experiment [9], in experiment [3], in experiment [4] and in experiment [5] was inactive. Further, the compound was classed as inactive in [6] and in experiment [7]. Besides, the AC50 in [10] is 50 µM (active).
On to `CCCSC(=O)N(CCC)CCC`, for which the result in experiment [1], in experiment [10], in [3], in experiment [4], in experiment [5] and in experiment [6] was inactive. Further, the compound was classed as inactive in experiment [7].
For the compound `Nc1cc(Cl)cc(C(=O)O)c1Cl`, the compound was called inactive in experiment [9], in [10], in experiment [3], in experiment [4], in [5] and in experiment [6]. The call in [7] was inactive.
As to `COc1cc(C=O)cc2c1[C@H](COC(N)=O)[C@]1(OC(C)=O)ON2C[C@H]2[C@@H]1N2C(C)=O`, the result in experiment [8], in experiment [9], in [3] and in [5] was inactive. Further, the AC50 in [4] was 29.6 µM (active); in [6] it was 50 µM (active); in experiment [7], 0.412 µM (active).
With `CS(=O)(=O)NC(=O)c1cc(Oc2ccc(C(F)(F)F)cc2Cl)ccc1[N+](=O)[O-]`, the call in [2], in [8], in [9], in experiment [3], in [4] and in experiment [5] was inactive. For the same compound, the result in [6] and in experiment [7] was inactive.
In the case of `OCCCBr`, the call in experiment [9], in experiment [3], in experiment [4], in [5], in [6] and in experiment [7] was inactive.
`CO[C@@H]1[C@H](OC(=O)NC(=O)CCl)CC[C@]2(CO2)[C@H]1[C@@]1(C)O[C@@H]1CC=C(C)C`: the compound was called inactive in [1], in experiment [9], in experiment [3], in experiment [4], in experiment [5] and in experiment [6]. In addition, the outcome in experiment [7] was inactive.
In the case of `[Cl-].[Cl-].[Hg+2]`, the concentration at half-maximal activity (AC50) in [2] is 11.4 µM (active). In addition, the result in [8], in experiment [9], in experiment [10], in experiment [3], in experiment [4] and in [5] was inactive. Also, the outcome in experiment [6] and in experiment [7] was inactive.
Consider `Clc1ccccc1Cl`, for which the compound was classed as inactive in [2], in experiment [9], in experiment [3], in [4], in experiment [5] and in [6]. Besides, the outcome in experiment [7] was inactive.
As for `Nc1ccc(N=Nc2ccccc2)cc1`, the call in experiment [1], in experiment [9], in [14], in [17] and in experiment [18] was inactive. In addition, the half-maximal activity concentration (AC50) in experiment [11] was 36.7 µM (active); in experiment [12], 50 µM (active); in experiment [13] it was 12.6 µM (active); in experiment [15], 68.7 µM (active); in [16], 12.8 µM (active); in experiment [19], 75.6 µM (active). Also, the concentration at half-maximal activity (AC50) in experiment [10] was 13 µM (active); in experiment [3] it was 21.6 µM (active); in [5], 11.2 µM (active); in experiment [6], 28.8 µM (active); in experiment [7], 14.9 µM (active).
Turning to `CCCCCCCCOC(=O)c1ccc(C(=O)OCCCCCCCC)c(C(=O)OCCCCCCCC)c1`, the result in [2], in experiment [9], in experiment [10], in [3], in experiment [4] and in experiment [5] was inactive. Further, the call in experiment [6] and in experiment [7] was inactive.
On to `Cn1cc(-c2ccccc2)c(=O)c(-c2cccc(C(F)(F)F)c2)c1`, for which the call in experiment [1], in [9], in [11], in [12], in experiment [13] and in experiment [14] was inactive. Also, the compound was classed as inactive in experiment [15], in [16], in experiment [19], in experiment [4], in [6] and in experiment [7]. The AC50 in experiment [3] was 9.92 µM (active); in experiment [5], 63.8 µM (active).
